HT1080 IDH1KD tx: toxicity to HT-1080 IDH1 knockdown cells (counter line) | HT-1080 IDH1 knockdown viability, ATP luminescence, 48 h | Potency, µM (titrated, usually from 46.1 µM), for inactives: top-dose activity, negative = toxicity, hits mostly cytotoxic | 360,000 tested, 2% active;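 also: potency is read from the fitted curve at half-maximal effect; 0% = DMSO wells and -100% = cell-free medium wells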
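IDH1KD HT-1080 cells, 750/well, RPMI + 5% FBS; compound pinned after 2 h settling; 48 h, 37 °C; CellTiter-Glo luminescence; % activity normalised to DMSO and no-cell wells; curves fitted, classed by r2 and efficacy.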
uPA surface inh: inhibitors of cell surface uPA generation | cell surface uPA generation assay, qHTS | Potency, µM (top dose mostly 38.3 µM), inactives show at the highest dose activity change, negative = inhibition, hits mostly inhibitors | 330,000 tested, 0.31% active; active = well fitted inhibition curve with a large enough effect; inconclusive = small, poorly fitted or top-dose-only effect; inactive = no such curve, though single readings can be large or run the other way; tested in mouse RAW 264.7 cells; also: potency is read from the fitted curve at half-maximal effect; nearly all actives have a fitted effect of over 55% in size
TDP1 cell noCPT: qHTS for Inhibitors of human tyrosyl-DNA phosphodiesterase 1 (TDP1): qHTS in cells in absence of CPT | DT40 Tdp1-/- hTDP1 cells, no CPT, ATP luminescence, 48 h | Potency, µM (doses to about 46.2 µM), for the others: at the top dose activity change, negative = growth inhibition, actives largely listed as inhibitors | 420,000 tested, 15% active | AID 686978, 2013; also: potency is read from the fitted curve at half-maximal effect; nearly all actives have a fitted effect of over 55% in size
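Compound effects on proliferation are scored in DT40 Tdp1-/-;hTDP1 cells in the absence of CPT. ATP levels (CellTiter-Glo luminescence) are recorded after a ≥48 hr, 37 °C incubation.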
TDP1 cell CPT: growth inhibition of DT40 Tdp1-/-;hTDP1 cells with camptothecin (screen for TDP1 inhibitors); chicken DT40 Tdp1-/-;hTDP1 cells + 20 nM CPT, ATP luminescence, 48 h; Potency, µM (doses to about 46.2 µM), without a hit: top-dose activity change, negative = growth inhibition, most hits filed as inhibitors; 420,000 tested, 12% active; AID 686979; also: potency is read from the fitted curve at half-maximal effect; nearly all actives have a fitted effect of over 55% in size
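Cell growth measured by CellTiter-Glo luminescence after a minimum 48 h, 37 C compound exposure with 20 nM CPT in Tdp1-knockout DT40 cells stably expressing hTDP1, seeded 400/well; qHTS titration format.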
HT1080NT lethal: kills 2HG-producing HT-1080-NT fibrosarcoma cells | HT-1080-NT fibrosarcoma viability, CellTiter-Glo ATP luminescence, 48 h | 360,000 tested, 1.6% active | Potency, µM (titrated, usually from 46.1 µM), inactives show at the highest dose activity, negative = less viability, hits mostly cytotoxic;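 also: NT is the 2HG producing partner of a matched IDH1 knockdown line; potency is read from the fitted curve at half-maximal effect; 0% = DMSO-treated cells and -100% = media-only wells without cells; nearly all actives have a fitted effect of over 55% in size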
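A 48-hour cytotoxicity screen used HT-1080-NT cells plated 2 hours before compound delivery. ATP-based CellTiter-Glo luminescence measured viability, normalized to DMSO and no-cell controls.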
IL-1B inflam inh: blocks inflammasome-driven IL-1 beta release | AID 743279 | 360,000 tested, 4.7% active | activity change, % at 57.5 µM | THP-1 LPS/ATP IL-1B secretion, AlphaLISA, 16 h; active compounds read low; in the data active = activity change below about -50%; inconclusive = mostly about -30% to -49%
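Secreted IL-1B measured by AlphaLISA bead assay after 16 h compound exposure of THP-1 cells; compounds (final up to 57.5 uM) added 1 h before LPS (250 ng/mL) and ATP (1.25 mM) stimulation; lower signal means less secretion.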
* hit, by the source's call; ? = inconclusive; . = no result given; [ ] = another dose, or the depositor's remark. An excerpt weighted towards active compounds, which were near 19% of everything screened. Unless noted, calls follow the shape of the dose curve; as a rule, active = well fitted curve in the direction sought with a large enough effect; inconclusive = small, poorly fitted or top-dose-only effect, or another doubt; inactive = no such curve, though single readings can be large; an effect the other way counts as inactive or inconclusive. Unless noted, % is scaled to controls: 0 for no effect and ±100 for the full control effect.

SMILES | HT1080 IDH1KD tx | uPA surface inh | TDP1 cell noCPT | TDP1 cell CPT | HT1080NT lethal | IL-1B inflam inh
Cc1ccc(Cl)cc1NC(=O)CN1C(=O)C(C)(C)c2cc(S(=O)(=O)N3CCCCC3)ccc21 | . | . | 23.1µM* | ? | . | .
CCOC(=O)C1C(=O)C=C(c2ccc(C)cc2)CC1c1ccc([N+](=O)[O-])cc1 (configuration not stated) | 5.3% | 0.7% | 13µM* | ? | 0.5% | 4.2
CCOC(=O)N1CCN(C(=O)COc2cccc3c2CCN(Cc2ccccc2C)C3=O)CC1 | -6.0% | -6.7% | ? | ? | -7.3% | -13.2
O[C@H]1C[C@H](c2ccccc2)N(CC2CCCCC2)C[C@@H]1n1cc(C2CC2)nn1 | ? | . | 7.31µM* | 10.3µM* | ? | -25.2
CCOC(=O)c1cc(OCC)c2c(ccc3cc(OC)ccc32)n1 | -14.7% | . | 5.8µM* | ? | 0.7% | 0.0
COc1cccc(/C=N/NC(=O)C(=O)N/N=C/c2cccc(OC)c2O)c1O | 6.1% | -0.2% | 1.64µM* | 1.03µM* | -7.8% | 154.3
CCC(C)c1ccc(NC(=S)NN2CCOCC2)cc1 (configuration not stated) | 13.6% | 2.8% | -7.2% | -0.3% | 10.8% | 0.0
CC(C)(C)C(=O)CN1C(=O)NC2(CCCc3ccccc32)C1=O (configuration not stated) | 10.9% | 2.3% | 22.0% | 3.1% | 6.9% | 20.7
COc1cccc(/C=N/NC(=O)c2cccc(N3CCCC3=O)c2)c1 | 6.6% | -4.9% | -11.1% | -9.2% | 17.8% | -9.4
CC(C)NC(=O)C1(C)CCCN1Cc1ccccc1C#N (configuration not stated) | 24.3% | . | ? | ? | 54.1% | 30.7
CCn1cc(C(=O)NCc2ccc(C)cc2)c(=O)c2cc(S(=O)(=O)N3CCCCCC3)ccc21 | . | . | 20.6µM* | 14.6µM* | . | .
O=C(CSc1nc2ccccc2c(=O)n1-c1ccccc1Cl)NC1CCS(=O)(=O)C1 (configuration not stated) | -11.2% | 4.5% | -5.2% | -23.9% | -5.8%[9.24 µM] | 3.5
C#CCOCCOCCOCCNc1nc(N2CCOCC2)nc(N2CCN(C(=O)CCCCCCCCCCNC(=O)[C@@H](CCSC)n3cc(CCO)nn3)CC2)n1 | 0.5% | -6.9% | ? | ? | 0.2% | ?
O=C(Nc1nc2ccccc2n1CCOc1ccc(Cl)cc1)c1ccco1 | -19.2% | ? | 18.4µM* | 25.9µM* | -15.6% | 74.8
CC1(C(=O)NS(=O)(=O)c2ccc(Cl)s2)CCN1C(=O)C1CCCCC1 (configuration not stated) | 0.0% | . | 7.31µM* | 4.8% | 13.0% | 30.9
CCOc1ccc(C2/C(=C(\O)c3ccc4c(c3)OCCO4)C(=O)C(=O)N2CCN2CCOCC2)cc1OC (configuration not stated) | 7.8% | 5.7% | 21.1% | 2.5% | -0.8% | 8.0
Cn1c(CCCOc2ccc(Cl)cc2Cl)nnc1SCC(=O)Nc1nccs1 | 4.2% | 3.9% | ? | 23.1µM* | -15.6% | 6.3
COc1ccc(O)c(/C=N/NC(=O)c2cccc(N3CCCC3=O)c2)c1 | ? | -2.0% | 3.26µM* | 5.17µM* | ? | 126.2
Cc1cc(N2CCCC(C(=O)Nc3cccc4ccccc34)C2)n2ncnc2n1 (configuration not stated) | -13.3% | -1.3% | ? | ? | -25.3% | -16.8
O=C(NCCCn1ccnc1)C1CCCN(S(=O)(=O)c2ccc(F)cc2)C1 (configuration not stated) | -0.3% | 2.7% | -13.2% | 17.6% | -2.2% | -13.8
CC1=NN(c2ccc(C)cc2)C(=O)/C1=C\C=C\c1ccccc1 | -15.7% | 2.9% | 9.2µM* | 11.6µM* | 16.3% | -180.3*
CCc1nc2ccc(C(=O)NCCOc3ccc(OC)cc3)cn2c1N(C)Cc1nccn1C | 15.1% | . | -13.6% | -27.7% | 2.8% | -16.5
O=C(c1ccc(C(=O)N2CCCc3ccccc32)s1)N1CCCc2ccccc21 | 1.1% | . | ? | ? | 23.3% | -51.9*
COc1ccccc1OCC(=O)Nc1cccc(S(=O)(=O)NC2=NCCCCC2)c1 | 4.3% | 1.8% | -27.7% | -23.9% | -0.7% | 12.3
Oc1c(C(c2ccc(Cl)cc2)N2CCC3(CC2)OCCO3)sc2nc(-c3ccco3)nn12 (configuration not stated) | . | . | -19.7% | -17.6% | . | .
SMILES | HT1080 IDH1KD tx | uPA surface inh | TDP1 cell noCPT | TDP1 cell CPT | HT1080NT lethal | IL-1B inflam inh
CCOC(=O)c1cc(-c2ccccc2)n(CC(=O)NC(C)c2ccccc2)c1C (configuration not stated) | . | . | 9.2µM* | 18.4µM* | . | .
CC(C)c1cnc2c(c1SCC(=O)c1ccccc1)c(=O)n(C)c(=O)n2C | . | . | 13µM* | ? | . | .
Cc1ccc(CCNC(=O)C2CCCN(S(=O)(=O)c3c(C)noc3/C=C/N(C)C)C2)cc1 (configuration not stated) | -16.4% | -25.3% | ? | ? | -20.7% | -21.2
COc1ccccc1N1CCN(C(=O)c2ccc(Nc3nc4ccccc4n4nnnc34)cc2)CC1 | . | . | ? | 9.2µM* | . | .
CC(C)OCCCN1CC(=O)N2C(c3ccccc3)c3[nH]c4ccccc4c3C[C@H]2C1=O (some centres not stated) | -3.0% | -0.4% | ? | ? | -27.6% | -62.4*
COc1cccc(Nc2nc3cc(C)ccc3nc2NS(=O)(=O)c2ccc(Cl)cc2)c1 | . | . | 4.11µM* | 5.17µM* | . | .
O=c1c(-c2cccc(F)c2)nc2cncnc2n1Cc1ccccc1Cl | . | . | -13.6% | -4.3% | . | .
CCC(=O)Oc1ccc(C(=O)Nc2ccc3c(c2)C(=O)N(C2CCCCC2)C3=O)cc1 | ? | 3.0% | 14.6µM* | 20.6µM* | ? | 5.3
Cc1ccc(NC(=O)COC(=O)c2ccc(C)c(S(=O)(=O)N3CCOCC3)c2)cc1 | 0.7% | -2.4% | 6.3% | 10.3% | 7.5% | 3.9
CC1(Oc2ccccc2-c2ccno2)CCN(Cc2csc3ccccc23)C1 (configuration not stated) | ? | . | ? | 18.4µM* | -25.5% | 0.0
CCOc1ccc(NC(=O)CCS(=O)(=O)c2ccc(C)cc2)cc1 | 15.4% | 2.6% | ? | -15.5% | 26.0% | -1.3
COc1ccc(NCc2nnc(SCC(=O)Nc3nc(-c4ccccc4)cs3)n2-c2ccccc2)cc1 | -12.2% | 4.7% | 23.1µM* | 4.61µM* | -8.9% | 46.4
CCOC(=O)N1CCc2c(sc3c2c(=O)n(Cc2ccccc2)c(=O)n3Cc2ccccc2F)C1 | 2.9% | 20.2% | ? | ? | -2.3% | 24.7
CC(=O)C1=C(C)Nc2ncnn2C1c1cccc(Br)c1 (configuration not stated) | 11.2% | 6.9% | -26.1% | 6.2% | -0.8% | 12.8
CCOC(=O)c1ccc(NC(=O)CCc2c(C)nc3cc(-c4ccc(OC)cc4OC)nn3c2C)cc1 | . | . | ? | 4.1% | . | .
COc1cc(/C=N/NC(=O)c2ccc3nc[nH]c3c2)cc(OC)c1OC | 11.8% | -0.8% | -2.3% | 2.7% | 6.3% | -66.6*
